Data from PubChem BioAssay (EPA / NIEHS).
“And” between values parts separate entries of the source, which are not always exact repeats. Identical values can stand only once. Records with an inconclusive call do not appear. A structure can be active in one record and inactive in another. The source made the active and inactive calls. How the source made its calls, unless noted: active means hit-call score of the fitted dose curve at least 0.9, where 1 is the maximum; inactive means score below 0.9.

Columns and labels:
[1] = CCTE_Shafer_MEA_dev_spike_duration_mean: CCTE's Neural Network Formation Assay for Mean Spike Duration, Shafer Lab (AID 2284051);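 further: mean network spike duration pooled as area under curve over DIV 5 to 12 recordings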;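 on AC50: potency for a decrease in mean network spike duration versus DMSO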
In short: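 Rat cortical primary cultures, 48-well MEA (16 electrodes/well); compound from plating, renewed DIV 5, 9. Network spike duration (AxIS adaptive detector) recorded DIV 5/7/9/12, combined as trapezoidal AUC; loss direction vs DMSO.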

[2] = CCTE_Shafer_MEA_dev_network_spike_duration_std: CCTE's Neural Network Formation Assay for Standard Deviation of Network Spike Duration, Shafer Lab (AID 2284052);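 further: area under curve of spike duration SD across recording days 5 to 12; hits are decreases in network spike duration SD versus DMSO vehicle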
In short: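 Rat cortical cultures, 1.5 x 10^5 cells/well, exposed continuously from plating to DIV 12 with media/compound renewal at DIV 5, 9. Spontaneous activity recorded DIV 5/7/9/12, AxIS adaptive spike detector; AUC across days; negative direction vs DMSO.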

[3] = CCTE_Shafer_MEA_dev_per_network_spike_spike_number_mean: CCTE's Neural Network Formation Assay for Mean Number of Spikes in a Network Spike, Shafer Lab (AID 2284053)
In short: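 Rat cortical primary cultures on 48-well MEA; compound from day 0, re-dosed with full media change DIV 5, 9. Recorded DIV 5, 7, 9, 12; spikes in 0.05 s window at network-spike peak ÷ total network spikes; AUC; loss vs DMSO.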

[4] = CCTE_Shafer_MEA_dev_per_network_spike_spike_percent: CCTE's Neural Network Formation Assay for Percent of Spikes in a Network Spike, Shafer Lab (AID 2284054)
In short: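 Developing networks of rat cortical neurons are dosed at day 0 and recorded extracellularly four times up to day 12. The endpoint is the area under the curve of percent spikes in network spikes, fitted in the negative direction relative to DMSO.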

[5] = CCTE_Shafer_MEA_dev_LDH: CCTE's Lactate Dehydrogenase Assay for Cytotoxicity in the Neural Network Formation Assay, Shafer Lab (AID 2284068; active means hit-call score of the fitted dose curve at least 0.9, where 1 is the maximum;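 further: exposure for twelve days from plating with re-dosing on DIV 5 and 9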)
In short: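 Rat cortical primary neurons, MEA culture; dosing day 0–12, full medium plus compound exchange DIV 5, 9. Read-out: LDH enzyme activity, spectrophotometric. DMSO = negative control/baseline; signal loss → cytotoxicity.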

[6] = CCTE_Shafer_MEA_dev_AB: CCTE's Alamar Blue Assay for Cytotoxicity in the Neural Network Formation Assay, Shafer Lab (AID 2284083; active means hit-call score of the fitted dose curve at least 0.9, where 1 is the maximum;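 further: resazurin reduction fluorescence as viability of cultured neurons; twelve days of exposure from plating with re-dosing on DIV 5 and 9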)
In short: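 Rat cortical primary cultures, 1.5 x 10^5 cells/well on MEA; continuous compound exposure over 12 days of network development, re-dosed with full medium change DIV 5 and 9. Alamar Blue fluorescence; loss of signal = cytotoxicity vs DMSO baseline.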

[7] = CCTE_Shafer_MEA_dev_mutual_information_norm: CCTE's Neural Network Formation Assay for Mutual Information Normalization, Shafer Lab (AID 2284091);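 on AC50: mutual information between electrodes summarised as area under curve across four recording days; potency is for a decrease in mutual information relative to DMSO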
In short: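 Exposure of primary rat cortical neurons began at plating and ran to DIV 12, with full media and treatment renewal after DIV 5 and 9 recordings. Mutual information AUC (DIV 5–12) was analysed for loss versus DMSO.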

[8] = CCTE_Shafer_MEA_dev_correlation_coefficient_mean: CCTE's Neural Network Formation Assay for Mean Correlation Coefficient, Shafer Lab (AID 2284093);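 on AC50: well mean pairwise spike train correlation integrated as AUC over recording days 5 to 12; potency fitted for loss of correlation relative to DMSO vehicle wells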
In short: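 Rat cortical cultures, 1.5 x 10^5 cells/well, dosed from day 0 for 12 days. Spontaneous spikes recorded DIV 5/7/9/12; electrode-pair correlation coefficients averaged, AUC taken. Fit in loss direction vs DMSO.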

[9] = IUF_NPC1b_proliferation_BrdU_72hr: Leibniz Research Institute for Environmental Medicine (IUF) 72-hour Neural Progenitor Cell Bromodeoxyuridine (BrdU) Proliferation Assay (NPC1b) (AID 2284207)
In short: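 Neural progenitor spheres of human fetal origin are treated for three days; BrdU added for the last 16 h is quantified by luminescence ELISA, with DMSO as baseline and EGF/FGF omission as positive control.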

[10] = IUF_NPC1_viability_72hr: Viability Assessment at 72 hours in the Leibniz Research Institute for Environmental Medicine (IUF) Neural Progenitor Cell Proliferation Assay (NPC1) (AID 2284209)
In short: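 Three-day continuous exposure of human neural progenitor spheres under EGF/FGF-driven proliferation; cell viability scored by alamar blue signal versus DMSO.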

[11] = CCTE_Mundy_HCI_Cortical_Synap_Neur_Matur_NeuriteSpotCountPerNeuriteLength: CCTE's Synaptogenesis and Neurite Maturation Assay in rat cortical cells for Neurite Spot Count per Neurite Length, Mundy Lab (AID 2284210)
In short: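 Neurite-associated synapse density (synaptophysin puncta per unit neurite length) is measured by fluorescence high-content imaging in rat cortical cultures treated from DIV 7 and fixed at DIV 12, with DMSO as negative control.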

[12] = CCTE_Mundy_HCI_Cortical_Synap_Neur_Matur_BPCount: CCTE's Synaptogenesis and Neurite Maturation Assay in rat cortical cells for Branch Point Count, Mundy Lab (AID 2284211)
In short: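 In this multiplexed morphology assay, cortical cells from rat receive chemicals at DIV 7 and are fixed at DIV 12, then immunostained and imaged; branch points are counted, with DMSO as baseline.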

[13] = UKN2_HCS_IMR90_neural_migration: University of Konstanz (UKN) Leist Lab Neural Crest Cell Migration Assay in human induced IMR90 Pluripotent Stem Cells (UKN2) (AID 2284204); conditions: actives raise or lower the signal
In short: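 Using a 96-well stopper format with PLO/laminin/fibronectin coating, neural crest cells from iPSC migrate in cytokine-supplemented N2-S medium; after 24 h, chemicals are applied for a further 24 h, then cells are imaged after dye staining.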

[14] = CCTE_Shafer_MEA_acute_AB: CCTE's Alamar Blue Assay for Cytotoxicity in the Neural Acute Assay, Shafer Lab (AID 2284069; active means hit-call score of the fitted dose curve at least 0.9, where 1 is the maximum;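 further: active compounds lower the viability signal compared with DMSO wells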)
In short: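 Read-out: resazurin fluorescence (ex 544, em 590 nm) after CTB reagent at 1:6 dilution in fresh media. Cells: primary rat cortical neuron networks, DIV 13 or 15, chemically exposed on MEA plates; DMSO as negative control/baseline.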

[15] = CCTE_Shafer_MEA_acute_LDH: CCTE's Lactate Dehydrogenase Assay for Cytotoxicity in the Neural Acute Assay, Shafer Lab (AID 2284086; active means hit-call score of the fitted dose curve at least 0.9, where 1 is the maximum;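 further: active means LDH release rises above DMSO vehicle level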)
In short: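 Cytotoxicity readout: spectrophotometric LDH activity in supernatant of rat primary cortical neurons, post-plating day 13 or 15, sampled after 40 min compound exposure; signal gain relative to DMSO baseline.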

DIO2 (gene 1734) = assay: CCTE_GLTED_hDIO2: CCTE's human Deiodinase 2 (DIO2) Inhibition Assay, Great Lakes Toxicology and Ecology Division (GLTED) Lab (AID 2284050; active means hit-call score of the fitted dose curve at least 0.9, where 1 is the maximum)
In short: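 Triplicate cell-free incubations (3 h) of human DIO2 with chemical preceded colorimetric Sandell-Kolthoff quantitation of liberated iodide; DMSO served as negative control for curve fitting.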

DIO3 (gene 1735) = assay: CCTE_GLTED_hDIO3: CCTE's human Deiodinase 3 (DIO3) Inhibition Assay, Great Lakes Toxicology and Ecology Division (GLTED) Lab (AID 2284055; active means hit-call score of the fitted dose curve at least 0.9, where 1 is the maximum;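 on AC50: potency is for inhibition seen as loss of released iodide signal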)
In short: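 Steps: incubate adenovirus-produced hDIO3 with chemical for 3 hours; detect freed iodide via cerium-arsenic Sandell-Kolthoff colorimetry; compare with DMSO baseline.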

[16] = UKN5_HCS_SBAD2_cell_viability: Viability Assessment in the University of Konstanz (UKN) Leist Lab Neurite Outgrowth Assay in human iPSC-derived immature Dorsal Root Ganglia Neurons (UKN5) (AID 2284056)
In short: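 iPSC-derived immature peripheral neurons (SBAD2) seeded on Matrigel with CHIR99021, SU5402 and DAPT, dosed 1 h later for 24 h. Viability from Hoechst H-33342 and calcein-AM live staining, high-content imaging; bidirectional fit versus DMSO.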

[17] = UKN5_HCS_SBAD2_neurite_outgrowth: University of Konstanz (UKN) Leist Lab Neurite Outgrowth Assay in human iPSC-derived immature Dorsal Root Ganglia Neurons (UKN5) (AID 2284070); conditions: actives raise or lower the signal
In short: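 Neurite outgrowth is quantified as calcein-AM-labelled neurite area in human iPSC-derived peripheral neurons treated for 24 h, starting 1 h after plating in medium with CHIR99021 (1.5 uM), SU5402 (5 uM) and DAPT (5 uM).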

[18] = UKN4_HCS_LUHMES_neurite_outgrowth: University of Konstanz (UKN) Leist Lab Neurite Outgrowth Assay in human LUHMES cells (UKN4) (AID 2284206); conditions: actives raise or lower the signal
In short: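 Neurite area in dopaminergic-model LUHMES neurons is measured by high-content imaging of calcein-AM after 24 h treatment starting shortly after day-2 replating; Hoechst staining tracks viability.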

Measured: AC50

CCOC(=O)CC(SP(=S)(OC)OC)C(=O)OCC (stereo not drawn)
active: [1] 13.1 µM and 4.76 µM | [2] 13.3 µM | [3] 13 µM and 8.1 µM | [4] 11 µM and 3.69 µM | [5] 19.9 µM and 24.6 µM | [6] 22.9 µM and 25.1 µM | [7] 7.87 µM and 3.88 µM | [8] 12.7 µM and 22.6 µM | [12] 50 µM
inactive: [2] | [9] | [10] | [11] | [12]

CCCCOC(=O)c1ccccc1C(=O)OCCCC
inactive: [2] | [4] | [6] | [7] | [8] | [13] | [9] | [10]
active: [1] 50 µM | [3] 72.1 µM | [5] 50 µM | [11] 84.1 µM | [12] 50 µM

OC(c1ccc(Cl)cc1)(c1cncnc1)c1ccccc1Cl (stereo not drawn)
inactive: [14]

C#CCOS(=O)OC1CCCCC1Oc1ccc(C(C)(C)C)cc1 (stereo not drawn)
inactive: [14] | [15]

C=CC1(C)OC(=O)N(c2cc(Cl)cc(Cl)c2)C1=O (stereo not drawn)
active: [8] 50 µM
not listed: [14] | [15] | DIO2 (gene 1734) | DIO3 (gene 1735) | [16] | [17] | [18]
inactive: all other assays above

CCCN(CCC)c1c([N+](=O)[O-])cc(S(N)(=O)=O)cc1[N+](=O)[O-]
inactive: [14] | [15]
active: DIO2 (gene 1734) 141 µM | DIO3 (gene 1735) 160 µM

CON(C)C(=O)Nc1ccc(Cl)c(Cl)c1
inactive: [14]

Cc1ccc(-c2c(Cl)nc(C#N)n2S(=O)(=O)N(C)C)cc1
active: DIO2 (gene 1734) 81.8 µM | [1] 29.7 µM | [3] 14.4 µM | [5] 30.3 µM | [6] 50 µM | [7] 15.2 µM | [8] 27.9 µM | [9] 74.2 µM | [10] 83 µM | [11] 73.3 µM | [12] 71.1 µM
inactive: [2] | [4] | DIO3 (gene 1735) | [14] | [15] | [13]

N#CC(CCc1ccc(Cl)cc1)(Cn1cncn1)c1ccccc1 (stereo not drawn)
inactive: [14] | [15]

CCCCNC(=O)n1c(NC(=O)OC)nc2ccccc21
active: [3] 15 µM | [17] 7.98 µM | [8] 15 µM | [13] 10 µM | [18] 7.73 µM | [12] 15 µM
inactive: [1] | [2] | [4] | [16] | [6] | [7] | [11]

CCCCNC(=O)OCC#CI
active: [1] 3.81 µM and 1.12 µM | [2] 2.46 µM and 1.09 µM | [3] 2.76 µM and 1.55 µM | [4] 2.91 µM and 1.17 µM | [5] 3.84 µM and 1.13 µM | [6] 3.1 µM and 1.55 µM | [7] 1.81 µM and 1.09 µM | [8] 3.8 µM and 1.05 µM
inactive: [14] | [15]

COC(=O)N(OC)c1ccccc1COc1ccn(-c2ccc(Cl)cc2)n1
inactive: [2] | [14] | [15]
active: [1] 88.7 nM and 9.7 nM | [2] 0.0788 µM | [3] 82.2 nM and 11 nM | [4] 157 nM and 13.6 nM | [5] 54.7 nM and 5.99 nM | [6] 120 nM and 25.3 nM | [7] 57.3 nM and 9.62 nM | [8] 161 nM and 10.2 nM | [13] 29.2 µM | [9] 4.1 µM | [10] 7.52 µM | [11] 0.0823 µM | [12] 0.0563 µM

CCCCC(CC)COC(=O)c1ccccc1C(=O)OCC(CC)CCCC (stereo not drawn)
active: [1] 9.35 µM and 4.75 µM | [2] 3.05 µM | [3] 6.42 µM and 4.63 µM | [4] 7.71 µM and 22.4 µM | [5] 11.3 µM | [6] 12.4 µM | [7] 1.59 µM and 2.77 µM | [8] 5.5 µM and 7.56 µM | [11] 8.06 µM and 7.58 µM | [12] 3.03 µM
inactive: [1] | [2] | [3] | [4] | [5] | [6] | [7] | [8] | [13] | [9] | [10]

CCOc1cc(Oc2ccc(C(F)(F)F)cc2Cl)ccc1[N+](=O)[O-]
inactive: [13] | [9] | [10]
active: [1] 4.18 µM | [2] 1.13 µM | [3] 4.48 µM | [4] 13.2 µM | [5] 17.7 µM | [6] 30 µM | [7] 4.49 µM | [8] 6.5 µM | [11] 14.3 µM | [12] 14.8 µM

CNC(=O)ON=CC(C)(C)SC
active: [3] 0.549 µM
not listed: [13] | [15] | DIO2 (gene 1734) | DIO3 (gene 1735) | [16] | [17] | [18]
inactive: all other assays above
